Results as given in the supplement of paper PMC11634586.
Structures can show the parent of a compound that is named as a salt.

Test system: NCI-H1688
Experiment: inhibition of cell viability relative to untreated control (fraction); higher = stronger growth inhibition, active = 0.5 or more
Conditions: 30 µM; 24 h
Protocol: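 Natural product library (TargetMol, 640 compounds) screened on NCI-H1688 SCLC cells at 30 µM for 24 h; viability by CCK-8 absorbance at 450 nm, normalised to untreated control and expressed as inhibition rate (fraction). Compounds with >50% reduction in viability were selected as hits.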

SMILES	inhibition of cell viability
c1cc2c(cc1[C@H]1OC[C@H]3[C@@H]1CO[C@@H]3c1ccc3c(c1)OCO3)OCO2 [Sesamin]	-0.0637 (inactive)
COC1=C[C@]23CCCN2CCc2cc4c(cc2[C@@H]3[C@@H]1O)OCO4 [Cephalotaxine]	0.394 (inactive)
COc1cccc(C=O)c1OC [o-Veratraldehyde]	-0.267 (inactive)
C[C@@H]1O[C@@H](O[C@H]2C[C@@H](O)[C@]3(CO)[C@H]4[C@H](O)C[C@]5(C)[C@@H](C6=CC(=O)OC6)CC[C@]5(O)[C@@H]4CC[C@]3(O)C2)[C@H](O)[C@H](O)[C@H]1O [Ouabain octahydrate]	0.99 (active)
O=c1ccc2ccc3occc3c2o1 [Isopsoralen]	-0.0131 (inactive)
O=C(O)C1C2CCC(O2)C1C(=O)O (stereo not given) [Sodium Demethylcantharidate]	0.314 (inactive)
CC[C@H]1CN2CC[C@H]1C[C@@H]2[C@@H](O)c1ccnc2ccc(OC)cc12 [Hydroquinidine]	-0.0507 (inactive)
COc1ccc2c(c1)[nH]c1c(C)nccc12 [Harmine hydrochloride]	0.813 (active)
CC(C)=CCC[C@](C)(O)[C@H]1CC[C@]2(C)[C@@H]1[C@H](O)C[C@@H]1[C@@]3(C)CC[C@H](O)C(C)(C)[C@@H]3[C@@H](O[C@@H]3O[C@H](CO)[C@@H](O)[C@H](O)[C@H]3O)C[C@]12C [Ginsenoside Rh1]	0.0296 (inactive)
NCCc1ccc(O)cc1 [Tyramine]	0.176 (inactive)
CC(=O)O[C@@]12CO[C@@H]1C[C@H](O)[C@@]1(C)C(=O)[C@H](O)C3=C(C)[C@@H](OC(=O)[C@H](O)[C@@H](NC(=O)c4ccccc4)c4ccccc4)C[C@@](O)([C@@H](OC(=O)c4ccccc4)[C@H]21)C3(C)C [Deacetyltaxol]	0.667 (active)
COC(=O)C1=CCCN(C)C1 [Arecoline HBr]	0.105 (inactive)
CC(C)[C@]12O[C@H]1[C@@H]1O[C@]13[C@]1(O[C@H]1C[C@H]1C4=C(CC[C@@]13C)C(=O)OC4)[C@@H]2O [Triptolide (PG490)]	0.948 (active)
Cc1c2ccncc2c(C)c2c1[nH]c1ccccc12 [Ellipticine]	0.996 (active)
C[C@@H]1C[C@@H]([C@H](O)CC2CC(=O)NC(=O)C2)C(=O)[C@@H](C)C1 [Actidione]	0.943 (active)
O=c1cccc2n1C[C@@H]1CNC[C@H]2C1 [Cytisine]	-0.243 (inactive)
Cc1c([C@H](C)[C@@H]2NC[C@@H](C)C[C@H]2O)ccc2c1C[C@H]1[C@H]2CC=C2C[C@@H](O)CC[C@@]21C [Veratramine]	0.262 (inactive)
CN(C)CCc1ccc(O)cc1 [Hordenine]	0.0129 (inactive)
CN(CC(=O)O)C(=N)NP(=O)(O)O [Creatine phosphate disodium salt]	0.256 (inactive)
C[C@@H]1[C@H](O)[C@@H](C)/C=C/C=C/CC/C=C/C=C/C=C/C=C/[C@H](O[C@H]2O[C@@H](C)[C@H](O)[C@@H](N)[C@H]2O)C[C@@H]2O[C@](O)(C[C@@H](O)[C@H](O)CC[C@@H](O)C[C@@H](O)C[C@@H](O)CC(=O)O[C@H]1C)C[C@H](O)[C@H]2C(=O)O [Nystatin (Fungicidin)]	0.267 (inactive)
COc1cc2c(cc1OC)C13CCN4CC5=CCOC6CC(=O)N2C1C6C5CC43 (stereo not given) [Brucin]	-0.145 (inactive)
COc1cc([C@@H]2c3cc4c(cc3[C@@H](O)[C@H]3COC(=O)[C@H]23)OCO4)cc(OC)c1O [4'-Demethylepipodophyllotoxin]	0.568 (active)
C[C@@]12C(=O)OC(=O)[C@]1(C)[C@H]1CC[C@@H]2O1 [Cantharidin]	0.983 (active)
COc1cc(C2OCC3C(c4cc(OC)c(O[C@@H]5O[C@H](CO)[C@@H](O)[C@H](O)[C@H]5O)c(OC)c4)OCC23)cc(OC)c1O[C@H]1O[C@@H](CO)[C@H](O)[C@@H](O)[C@@H]1O (stereo not given in full) [Eleutheroside E]	0.231 (inactive)
C=C[C@H]1CN2CC[C@H]1C[C@H]2[C@H](O)c1ccnc2ccccc12 [Cinchonidine]	-0.042 (inactive)
NCC(O)c1ccc(O)cc1 (stereo not given) [Octopamine hydrochloride]	-0.206 (inactive)
COc1cc2c(c(OC)c1OC)-c1ccc(OC)c(=O)cc1[C@@H](NC(C)=O)CC2 [Colchicine]	0.84 (active)
O=C1C=CC[C@@H]2[C@H]3CCCN4CCC[C@@H](CN12)[C@@H]34 [Sophocarpine]	-0.484 (inactive)
CN1CCc2cc3c(cc2C1O)OCO3 (stereo not given) [Hydrastinine hydrochloride]	0.248 (inactive)
COc1cc(OC)c(OC)cc1C=O [Asarylaldehyde]	-0.42 (inactive)
